Hits are enriched below; roughly 18% of the tested compounds scored in any of these assays.
TDP1 inh: inhibitors of human tyrosyl-DNA phosphodiesterase TDP1. recombinant TDP1, AlphaScreen DNA substrate cleavage. AID 485290. Q9NUW8. 0.28% of 350,000 active. Potency, µM (series often up to 130 µM), most hits filed as inhibitors; also: nearly all actives have a fitted effect of over 40% in size
Target sequence (Q9NUW8 whole entry, looked up): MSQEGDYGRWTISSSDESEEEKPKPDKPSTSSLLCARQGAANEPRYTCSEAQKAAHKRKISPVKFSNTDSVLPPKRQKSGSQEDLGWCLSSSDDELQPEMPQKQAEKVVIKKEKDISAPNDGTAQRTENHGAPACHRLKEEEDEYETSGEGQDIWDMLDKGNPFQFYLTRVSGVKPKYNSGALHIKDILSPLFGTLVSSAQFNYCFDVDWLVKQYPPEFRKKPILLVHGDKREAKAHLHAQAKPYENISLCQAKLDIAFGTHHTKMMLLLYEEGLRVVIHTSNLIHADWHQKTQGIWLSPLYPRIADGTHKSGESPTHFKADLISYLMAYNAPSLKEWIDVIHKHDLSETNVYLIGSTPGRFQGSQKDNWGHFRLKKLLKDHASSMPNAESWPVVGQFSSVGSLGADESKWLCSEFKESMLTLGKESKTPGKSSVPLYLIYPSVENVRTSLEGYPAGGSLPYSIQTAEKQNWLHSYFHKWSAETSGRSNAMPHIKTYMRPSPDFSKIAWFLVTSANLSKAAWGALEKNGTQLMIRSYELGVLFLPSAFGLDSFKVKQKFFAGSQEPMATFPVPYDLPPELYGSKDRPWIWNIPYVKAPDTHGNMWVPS
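Here, a 5' biotin and 3' phosphotyrosine-FITC DNA oligonucleotide reports Tdp1 activity: intact substrate bridges AlphaScreen beads, while cleavage leaves a 3' phosphate and drops signal. All incubations at room temperature.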
TDP1 cell CPT: growth inhibition of DT40 Tdp1-/-;hTDP1 cells with camptothecin (screen for TDP1 inhibitors); chicken DT40 Tdp1-/-;hTDP1 cells + 20 nM CPT, ATP luminescence, 48 h; Potency, µM (highest dose often 46.2 µM), actives largely listed as inhibitors; 12% of 420,000 active; also: nearly all actives have a fitted effect of over 55% in size
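Chicken DT40 Tdp1-/- cells complemented with human TDP1, 400 cells/well, exposed to compounds plus 20 nM camptothecin for at least 48 h at 37 C; viability read as ATP content by CellTiter-Glo luminescence.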
DT40 TDP1 no CPT: qHTS for Inhibitors of human tyrosyl-DNA phosphodiesterase 1 (TDP1): qHTS in cells in absence of CPT; DT40 Tdp1-/- hTDP1 cells, no CPT, ATP luminescence, 48 h; Potency, µM (doses to about 46.2 µM), usual class: inhibitors; 15% of 420,000 active; AID 686978, 2013; also: nearly all actives have a fitted effect of over 55% in size
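No-CPT arm: Tdp1-/-;hTDP1 DT40 cells (400/well) plus compounds, incubated ≥48 hr at 37 °C. Readout CellTiter-Glo luminescence.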
CtBP-E1A blk: CtBP/E1A binding inhibition. AlphaScreen GST-E1A/His-CtBP binding, 1536-well; stronger effect = lower value. activity change, % (test concentration not listed). 0.49% of 340,000 active. AID 651724; in the data active = activity change below about -65%; inconclusive = mostly about -30% to -63%
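Protein mix (5X: 125 nM each GST-E1A, His-CtBP) was incubated with pinned compound 2 h at 37 deg C in dark, in 50 mM Tris pH 8.0 buffer with 300 mM NaCl. Glutathione donor and nickel acceptor beads followed; AlphaScreen signal read after 1 h.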
Six1-Eya2 inh: inhibitors of human Six1/Eya2 interaction; activity change, % (test concentration not listed); AID 651725; Q15475+O00167; 0.56% of 360,000 active; AlphaScreen GST-Six1/His-Eya2 binding, biochemical; stronger effect = lower value; in the data active = activity change below about -65%; inconclusive = mostly about -30% to -63%
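Six1/Eya2 binding was read as AlphaScreen signal after compounds were pinned into GST-Six1 plus His-tagged Eya2 (5X stock 250/500 nM) in pH 8.0 Tris/NaCl/TCEP buffer, beads added, then incubated 1 h, 37 C, dark.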
IL-1B inflam inh: blocks inflammasome-driven IL-1 beta release. 4.7% of 360,000 active. activity change, % at 57.5 µM. THP-1 LPS/ATP IL-1B secretion, AlphaLISA, 16 h; stronger effect = lower value; in the data active = activity change below about -50%; inconclusive = mostly about -30% to -49%
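Secreted IL-1B measured by AlphaLISA bead assay after 16 h compound exposure of THP-1 cells; compounds (final up to 57.5 uM) added 1 h before LPS (250 ng/mL) and ATP (1.25 mM) stimulation; lower signal means less secretion.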
Each line names hits and unclear results; the compound was inactive in the other large screens. Unless noted, calls follow the shape of the dose curve; as a rule, active = well fitted curve in the direction sought with a large enough effect; inconclusive = small, poorly fitted or top-dose-only effect, or another doubt; inactive = no such curve, though single readings can be large; an effect the other way counts as inactive or inconclusive.

COc1ccc(CC(=O)NNS(=O)(=O)c2cccc([N+](=O)[O-])c2)cc1OC	none
COc1cc(OC)cc(C(=O)Nn2cc(C(=O)Nc3ccc(F)cc3F)c3ccccc3c2=O)c1	TDP1 cell CPT 13µM, DT40 TDP1 no CPT inconclusive, Six1-Eya2 inh inconclusive
O=C(Nc1nc2c(F)cc(F)cc2s1)c1ccco1	none (no result: TDP1 inh)
COc1ccc(S(=O)(=O)N(CC(=O)NCc2ccccc2)c2ccc(C)cc2)cc1OC	TDP1 cell CPT inconclusive, DT40 TDP1 no CPT 6.5µM (no result: CtBP-E1A blk, Six1-Eya2 inh, IL-1B inflam inh)
COc1ccc(-c2nc(SCC(=O)Nc3ccccc3)c(-c3ccc(F)cc3)[nH]2)cc1OC	TDP1 cell CPT inconclusive, DT40 TDP1 no CPT inconclusive (no result: CtBP-E1A blk, Six1-Eya2 inh, IL-1B inflam inh)
CC[C@@H]1CCCCc2ccccc2[C@@H](C(=O)C[C@@H](O)CC(C)=O)OC1=O	none
CCn1c(SCC(=O)Nc2ccc(OC)cc2)nc2c(c1=O)SCC2	DT40 TDP1 no CPT inconclusive
CC1Cc2ccccc2N1C(=O)CSc1nnc(Cc2ccccc2)n1CCc1ccccc1 (configuration not stated)	TDP1 cell CPT inconclusive, DT40 TDP1 no CPT 23µM
COc1ccc(N(CC(=O)Nc2ccccc2C(N)=O)S(=O)(=O)c2ccc(C)c([N+](=O)[O-])c2)cc1	TDP1 cell CPT inconclusive, DT40 TDP1 no CPT 23µM, IL-1B inflam inh inconclusive (no result: CtBP-E1A blk)
CCN1CCCC1CNCc1ccc(Cl)cc1Cl (configuration not stated)	none
O=C(NC(Cc1ccccc1)C(=O)O)c1ccc(S(=O)(=O)N2CCOCC2)cc1 (configuration not stated)	none
CCCn1c(SCC(=O)NNC(=O)c2ccc(OC)cc2)nnc1C(C)C	none
O=C(Nc1ccc(Cl)cc1)c1nc[nH]c1C(=O)NCCN(CCNC(=O)c1[nH]cnc1C(=O)Nc1ccc(Cl)cc1)CCNC(=O)c1[nH]cnc1C(=O)Nc1ccc(Cl)cc1	TDP1 cell CPT inconclusive, DT40 TDP1 no CPT inconclusive
CCOC(=O)c1c(-c2ccc(F)cc2)csc1/N=C/N(C)C	IL-1B inflam inh -87
C=CCN(C(=O)CSC1=NC(=O)CN1C(C)=O)c1nc(C)c(-c2ccccc2)s1	TDP1 cell CPT inconclusive, DT40 TDP1 no CPT 18µM, IL-1B inflam inh -89
CC(C)c1nc(C(=O)N2CCc3c([nH]c4ccccc34)C2c2ccccn2)cs1 (configuration not stated)	IL-1B inflam inh -63.5
CCN(CC(=O)Nc1ccc(NC(C)=O)cc1)C(=O)c1cccc(-n2cccc2)c1	DT40 TDP1 no CPT inconclusive (no result: TDP1 inh)
CC(=O)Oc1ccc(/C=C2\C=C(c3ccc(C)cc3)OC2=O)cc1	none (no result: TDP1 inh)
CCc1ccc(NC(=O)CS(=O)CC(=O)Nc2ccc(N3CCOCC3)cc2)cc1 (configuration not stated)	TDP1 inh 50µM, DT40 TDP1 no CPT inconclusive
Cc1ccc(C(=O)NCC(=O)OCC(=O)Nc2ncc(C(F)(F)F)cc2Cl)cc1	none
COC(=O)N1CCC[C@@]2(CCN(c3ccncc3)C2)C1	none (no result: TDP1 inh, CtBP-E1A blk, Six1-Eya2 inh, IL-1B inflam inh)
O=S(=O)(N/N=C/c1cccc(OC2CSC2)c1)c1ccccc1	TDP1 cell CPT 16µM, DT40 TDP1 no CPT inconclusive
COc1ccc(/C=C/C(=O)Nc2nc3n(n2)C(c2ccc(F)cc2)C=C(c2ccccc2)N3)cc1 (configuration not stated)	TDP1 cell CPT 5.2µM, DT40 TDP1 no CPT 3.7µM (no result: CtBP-E1A blk, Six1-Eya2 inh, IL-1B inflam inh)
